CYP2C19 inh: inhibitors of human CYP2C19; AID 778; inhibition, % at 5 µM; actives 21% (n = 96,000); P33261; CYP2C19 Supersomes, luciferin-H EGE luminescence, 30 min;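 active means CYP2C19 inhibition above a set limit at 5 µM in the primary screen, cut at about 50% in these data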;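 further: plate controls were negative control wells for no effect and 2.5 mM tranylcypromine positive control for full effect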
Plk1 PBD FP: Plk1 (human) PBD binding inhibition; P53350; Plk1 PBD phosphopeptide binding, fluorescence polarization; inhibition, %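 (tested at about 20 µM)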; actives 0.13% (n = 97,000); in the data active means inhibition above about 34%, passing the limit was not always enough
CYP2C9 activ: increases human cytochrome P450 2C9 activity; recombinant CYP2C9, luciferin-H conversion, luminescence; stronger effect = higher value; factor 1 = untreated enzyme, 0 = blocked; activation factor at 5 µM; actives 1.4% (n = 96,000);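 active means activation factor of 2 or more for CYP2C9 at a 5 µM dose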;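 further: 0 = sulfaphenazole-blocked wells and 1 = vehicle-only wells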
Target sequence (P11712 whole entry, looked up): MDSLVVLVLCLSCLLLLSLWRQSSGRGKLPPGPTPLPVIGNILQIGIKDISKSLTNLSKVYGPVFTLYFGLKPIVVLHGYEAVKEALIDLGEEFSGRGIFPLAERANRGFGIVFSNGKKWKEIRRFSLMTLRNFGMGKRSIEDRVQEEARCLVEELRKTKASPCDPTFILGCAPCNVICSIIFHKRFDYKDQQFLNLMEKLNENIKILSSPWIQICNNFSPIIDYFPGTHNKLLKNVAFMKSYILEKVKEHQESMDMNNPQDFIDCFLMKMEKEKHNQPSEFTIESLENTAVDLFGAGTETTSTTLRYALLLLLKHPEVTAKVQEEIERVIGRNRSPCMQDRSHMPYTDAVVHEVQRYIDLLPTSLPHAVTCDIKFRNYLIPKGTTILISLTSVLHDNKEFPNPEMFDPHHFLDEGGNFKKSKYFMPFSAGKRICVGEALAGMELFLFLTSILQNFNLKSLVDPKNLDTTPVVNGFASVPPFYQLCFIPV
CYP2C19 act: activators of human cytochrome P450 2C19; recombinant CYP2C19, luciferin-H EGE luminescence; stronger effect = higher value; 0 = fully inhibited enzyme, 1 = untreated enzyme; 96,000 tested, under 10 active; activation factor at 5 µM; P33261;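 active means activation factor of at least 2 at 5 µM in the primary screen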;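 further: 0 = wells with 2.5 mM tranylcypromine and 1 = vehicle-only wells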
PLK1 kinase inh: inhibitors of human PLK1 kinase | P53350 | recombinant PLK1 kinase, TR-FRET peptide phosphorylation | inhibition, % at 10 µM | actives 0.53% (n = 97,000);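 active means inhibition of 50% or more in the single-concentration screen; inactive means inhibition below 50%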;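 further: 0% = DMSO max control and 100% = H-89 dihydrochloride min control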
CYP2C9 inhib: human CYP2C9 inhibition; AID 777; actives 20% (n = 96,000); inhibition, % at 5 µM; P11712; CYP2C9 Supersomes, luciferin-H conversion, luminescence;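 active means blocking of liver enzyme CYP2C9 beyond about 50% at 5 µM, limit read from the data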
Active calls of the source: *; / = no result shown; ! = not active in a repeat. The list is not random: actives were taken first. Their share in the collection is about 28%.

SMILES	CYP2C19 inh	Plk1 PBD FP	CYP2C9 activ	CYP2C19 act	PLK1 kinase inh	CYP2C9 inhib
COc1ccc(NS(=O)(=O)c2cc(C(=O)O)ccc2C)cc1	1	7	0.8	1	-11	21
COc1ccc(N(CC(=O)NCc2cccs2)S(=O)(=O)c2cccnc2)cc1	84*	-2	0.4	0.2	-8	64*
Nc1ccc(CN2CCCCCC2)cc1	/	-11	/	/	-6	/
COc1cccc(/C=N/n2cnc3ccccc32)c1OC	83*	-25	0.5	0.2	-8	46
Brc1ccc(OCc2nc(-c3ccccn3)n[nH]2)cc1	71*	-17	0.4	0.3	7	62*
N#CC1=C(N)Oc2n[nH]c(-c3ccccc3)c2C1c1ccncc1 (stereo not given)	85*	12	0.1	0.2	6	89*
Cc1ccccc1Nc1nc(-c2sc(NC(=O)c3cccc(Cl)c3)nc2C)cs1	40	-11	0.7	0.6	-25	32
O=C(COC(=O)c1cccc(S(=O)(=O)N2CCc3ccccc3C2)c1)NCc1ccco1	28	/	0.6	0.7	/	42
Cc1cc(C)c(S(=O)(=O)c2ccccc2C)c(Oc2ccccc2)n1	69*	-7	0.4	0.3	-11	56*
O=C(Nc1ccccc1Oc1ccccc1)C1CC1	70*	/	0.5	0.3	/	48
CCOC(=O)c1cc(NC(=O)c2ccc(OC)cc2)c(=O)oc1-c1ccccc1	31	16	0.8	0.7	-8	19
O=S(=O)(Nc1ccc(Cc2ccncc2)cc1)c1cccs1	100*	-9	0	0	-17	99*
CCN(CC)c1ccc2cc(C(=O)Nc3ccccn3)c(=O)oc2c1	45	/	0.4	0.5	/	57*
COc1ccc(OCCn2cncn2)cc1	-2	5	1.1	1	-15	-13
O=C(NCc1ccc(Cl)cc1)c1noc2c1CCCCC2	20	/	0.6	0.8	/	44
Cc1cc(Br)ccc1NC(=O)CN1C(=O)C2C3CC(c4ccccc4)C(C3)C2C1=O (stereo not given)	35	-18	0.3	0.7	-4	68*
Cc1ccc(O)c(Sc2cc(C)ccc2O)c1	97*	9	0	0	-14	96*
CCn1c(SCC(=O)Nc2nc3ccc(C)cc3s2)nc2c(c1=O)SC(C)C2 (stereo not given)	69*	-9	0.2	0.3	-11	77*
c1ccc2[nH]c(-c3ccnc4ccccc34)nc2c1	29	-5	0.5	0.7	-7	54*!
CC1CCN(CCC(=O)Nc2ccc3c(c2)CCC3)CC1	/	-3	/	/	-11	/
CC(C)c1cc(C(N)=O)c(NC(=O)C2CCC2)s1	57*	0	0.5	0.4	-5	55*
CNC(=O)c1ccsc1NC(=O)c1ccc(Cl)s1	77*	4	0.3	0.2	-8	68*
CSCC[C@H](NC(=O)OC(C)(C)C)C(=O)N1CCC(C(=O)N[C@H](C(=O)O)C(C)C)CC1	-1	1	1	1	-8	-5
Cc1ccsc1C1C2=C(CCCC2=O)Nc2ncnn21 (stereo not given)	8	-10	0.9	0.9	61*	13
Cc1ccc(C(=O)Nc2ccccc2-c2ccccc2)cc1[N+](=O)[O-]	37	-26	0.5	0.6	-9	50*
SMILES	CYP2C19 inh	Plk1 PBD FP	CYP2C9 activ	CYP2C19 act	PLK1 kinase inh	CYP2C9 inhib
CCn1c(C)c(C(C)=O)c(SC)nc1=S	-6	-12	1	1.1	22	-2
c1ccc(OCc2nn3c(C4CCCCC4)nnc3s2)cc1	14	-4	0.5	0.9	-22	51*
Clc1ccccc1C1SCC2Nc3ccccc3CN21 (stereo not given)	87*	-46	0.5	0.1	-2	53*
O=C(c1ccc2ccccc2c1)N1CCN(c2ccc(O)cc2)CC1	62*	11	0.8	0.4	-11	18
Cc1c(NC(=O)CCN2C(=O)c3ccccc3C2=O)c(=O)n(-c2ccccc2)n1C	-12	0	1.2	1.1	-3	-16
Cc1ccc(C)c(OCCCCCn2ccnc2)c1	100*	-12	0	0	-3	100*
Cc1cccc(-c2noc(CCCOc3ccc(Cl)cc3Cl)n2)c1	30	27	0.6	0.7	7	39

Source: PubChem
